Screens deposited in PubChem by several laboratories.
Hits are enriched below; roughly 4.6% of the tested compounds scored in any of these assays.
tim23-1 inh = inhibits growth of tim23-1 mutant yeast. S. cerevisiae tim23-1 growth, BacTiter-Glo luminescence, 24 h. inhibition, % at 20 µM. 330,000 tested, 1.3% active;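 active = growth inhibition of the mutant yeast at or above 50%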;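 note: temperature-sensitive mutant grown at 25 °C; plate controls were DMSO-treated mutant yeast for no effect and medium wells lacking yeast for full effect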
tim10-1 inh = tim10-1 yeast growth inhibition | S. cerevisiae tim10-1 ts strain growth, BacTiter-Glo, 24 h | inhibition, % at 20 µM | 330,000 tested, 2.2% active | AID 463190;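 active = inhibition of at least 40%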;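 note: mutant grown at 25 °C; 0% = DMSO wells with yeast and 100% = wells holding no yeast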
SKKanGAS inh = blocks kanamycin growth of S. pyogenes SKKanGAS strain; inhibition, % at 7.5 µM; BacTiter-Glo, 6 h; AID 1662; 300,000 tested, 1.3% active;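 active = mean replicate score, as percent of positive control median, at least 50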;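 note: strain carries kanamycin resistance gene driven by streptokinase promoter and grows in 40 µg/ml kanamycin; loss of luminescence reflects streptokinase promoter inhibition or plain growth inhibition; 0% = median of DMSO wells and 100% = positive control at its reference dose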
TIM10 inh = growth inhibitors of TIM10 yeast strain | S. cerevisiae TIM10 strain growth, BacTiter-Glo luminescence, 24 h | inhibition, % at 10 µM | 330,000 tested, 1.4% active | AID 463195;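 active = inhibition of 40% or more at the single tested concentration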;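 note: wild-type TIM10 isogenic control strain grown at permissive 25 °C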
NALP3 yeast inh = blocks the NALP3 inflammasome reconstituted in yeast | Yeast reconstituted NLRP3/ASC/caspase-1, beta-gal luminescence, 24 h | inhibition, % at 10 µM | 330,000 tested, 0.39% active | AID 2825;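 active = inhibition of 50% or more; inactive = inhibition below 50%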;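 note: plate controls were induced DMSO wells for no effect and uninduced yeast grown without galactose for full effect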
Active calls of the source: *; / = no result given.

SMILES	tim23-1 inh	tim10-1 inh	SKKanGAS inh	TIM10 inh	NALP3 yeast inh
COc1ccccc1C(=O)NC1CC(C)(C)NC(C)(C)C1	10.5	1.3	-4.4	3.9	5.4
O=C(COc1ccccc1)NNC(=S)NC(=O)c1ccc(Cl)cc1Cl	4.0	34.8	77.2*	29.7	35.7
COc1ccccc1CNC(=O)[C@H](C)NC(=O)C1CCN(C(=O)[C@@H](N)C(C)C)CC1	4.8	-10.0	2.3	-2.4	-10.6
CC(C)(C)c1ccc(C(=O)N2CCN(C(=O)c3ccco3)CC2)cc1	17.4	13.1	49.7*	17.6	24.3
CC(C)N(Cc1ccccc1)C(=O)COC(=O)c1ccc2c(c1)OCCO2	-12.2	21.9	5.1	-5.4	22.7
Cc1ccc(-c2csc3nc[nH]c(=S)c23)cc1C	46.2	15.0	93.0*	18.9	36.0
Cc1cc(C)c2ccc(NN)nc2c1O	12.4	10.7	67.9*	1.4	14.1
CCCCn1c(NC(=O)C2CCCCC2)nc2ccccc21	32.5	25.6	96.6*	16.7	13.9
CNC[C@@H](CC1CCCCC1)NC[C@H](CC(C)C)NCCc1cccc(C(F)(F)F)c1	-8.9	-45.8	87.5*	-9.1	46.3
O=C(N/N=C/c1ccc(-c2ccc(Cl)c(C(=O)O)c2)o1)c1cc2c(ccc3ccccc32)o1	-13.5	-1.8	61.2*	3.4	11.1
Cc1cc(C(=O)COC(=O)C23CC4CC(CC(O)(C4)C2)C3)c(C)n1C	7.1	2.4	/	-5.5	13.9
O=C(NCc1ccc(C(F)(F)F)cc1)c1ccc2c(c1)S(=O)(=O)c1ccccc1C2=O	-11.7	-10.4	50.7*	-11.2	6.3
CSCCC(NC(=O)c1ccccc1Br)C(=O)N1CCCCCCC1 (configuration not stated)	13.8	10.2	-8.6	13.0	9.5
COc1ccc(-c2cn[nH]c2-c2ccc(OCc3ccccc3)cc2O)cc1	43.9	-2.3	74.8*	32.5	13.1
Cn1nnnc1SCC(=O)Nc1nc2c(F)c(F)c(F)cc2s1	4.2	-10.8	/	-9.5	28.0
CN(C)C(=O)c1ccc(NC(=O)CSc2nnc(-c3cccs3)n2N)cc1	2.9	-8.3	/	7.1	-6.9
c1ccc2c(c1)nc(Nc1ccc(N3CCCCC3)cc1)c1nncn12	23.0	24.2	59.1*	19.9	-9.9
COc1cccc(N=Nc2c(N)[nH]n3c(=O)cc(-c4ccccc4)nc23)c1	11.3	12.5	109.6*	8.6	17.5
Cc1cc(C(=O)NNC(=S)NCc2ccco2)n(C)n1	-0.3	-4.9	-7.6	4.0	20.3
COc1cc(/C=N/NS(=O)(=O)c2ccc(C)cc2)ccc1OCc1cccc(C(=O)O)c1	19.8	-7.0	10.6	-11.2	7.7
CCc1cccc2c1NC(=O)C2(O)N1CCCC(C)C1 (configuration not stated)	23.6	20.6	-6.5	6.4	8.8
CCCCNc1c(-c2ccc(OC)c(SC3CCCCC3)c2)nc2cnccn12	36.3	33.5	103.9*	17.6	12.6
COc1ccc(Cl)cc1C(=O)NNC(=O)c1cccc([N+](=O)[O-])c1	-8.1	-18.2	6.1	-24.8	8.8
COc1cccc(CNC(=O)Cc2ccc(OC)c(S(=O)(=O)N3CCOCC3)c2)c1	-3.9	2.4	-6.2	-1.8	1.4
CN(C)c1cccc(C(=O)OCC(=O)NC(=O)NCc2ccccc2)c1	15.4	2.5	/	2.5	18.2
SMILES	tim23-1 inh	tim10-1 inh	SKKanGAS inh	TIM10 inh	NALP3 yeast inh
Cc1ncc(CO)c(/C=N/NC(=O)c2cc(Br)ccc2O)c1O	6.1	-22.9	92.4*	-54.0	10.3
CC(C)CN(C(=O)COC(=O)C(C)N1C(=O)c2ccccc2C1=O)c1c(N)n(Cc2ccccc2)c(=O)[nH]c1=O (configuration not stated)	-0.1	-7.4	0.2	-2.1	12.8
CC(C)CC(=O)NC(=S)N(Cc1ccccc1)Cc1ccccc1	32.3	31.1	53.6*	26.9	29.0
CNC[C@@H](Cc1ccccc1)NC[C@@H](CC1CCCCC1)NCCCc1ccccc1	-36.2	-30.5	64.4*	-2.7	38.9
C/C(=N\NC(=O)CNC(=O)C1COc2ccccc2O1)c1ccco1 (configuration not stated)	9.4	-2.8	-2.3	4.8	-5.2
CC(Sc1nnc(C(C)Oc2ccccc2F)o1)C(=O)NCc1ccc2c(c1)OCO2 (configuration not stated)	43.2	24.7	/	10.2	8.0
O=C(c1cc(COc2ccccc2)on1)N1CCCC(CN2CCOCC2)C1 (configuration not stated)	8.7	25.3	-3.0	-9.5	17.7
Cc1ccc(C(=O)Nn2c(C)nc3ccccc3c2=O)cc1C	28.3	3.7	4.1	15.6	1.0
Cc1[nH]n2c(=O)cc(-c3ccc([N+](=O)[O-])cc3)nc2c1-c1ccccc1	18.0	15.8	101.5*	13.1	9.4
C=C1c2cccc(O)c2C(O)=C2C(=O)[C@]3(O)C(O)=C(C(N)=O)C(=O)[C@@H](N(C)C)[C@@H]3[C@@H](O)[C@H]12	-2.1	14.3	106.3*	-7.2	7.6
O=C(/C=C/c1cn(-c2ccccc2)nc1-c1ccccc1)Nc1ccc(C(=O)O)cc1	13.1	10.7	49.9*	8.4	-5.9
CC(=O)c1ccc(S(=O)(=O)Nc2c(C)nn(C)c2C)cc1	-4.3	1.3	/	-3.0	15.2
CN(C)Cc1nc2c(c(=O)[nH]1)C(C)(C)Cc1ccccc1-2	17.7	15.0	1.4	-9.1	20.7
O=C(CN1C(=O)C(=O)N(C2CCCC2)C1=O)Nc1ccc(OC(F)F)cc1	-4.9	4.8	/	9.3	0.1
Cc1cc(C(=O)COC(=O)CC2Sc3ccccc3NC2=O)c(C)n1-c1ccc(Br)cc1 (configuration not stated)	23.0	28.2	18.4	22.5	-0.7
CCN1C(=O)C(=O)N(Cc2ccc(OC)c(F)c2)C1=O	4.6	-15.2	-7.5	6.8	-1.6
O=C(NNC1=C(C(=O)C(F)(F)F)CCC1)c1ccc(Br)cc1	39.9	0.1	106.4*	11.8	-2.8
COc1cc(/C=N/NS(=O)(=O)c2ccc3ccccc3c2)ccc1OCc1ccc(C(=O)O)cc1	22.0	-1.0	54.8*	15.5	1.7
CCCCOC(=O)c1ccc(NC(=S)N2CCN(c3ncc4c(=O)c(C(=O)O)cn(CC)c4n3)CC2)cc1	4.8	-3.8	91.6*	-8.9	-0.2
COc1ccc(Nc2nnc(Cc3ccncc3)c3ccccc23)c(OC)c1	22.3	18.7	4.8	2.4	8.0
Oc1ccc(Nc2ncnc3scc(-c4ccccc4)c23)cc1	9.5	17.4	-0.1	0.4	-10.1
CCCCCCSc1cc(-c2nc3cnccn3c2NCc2ccccc2)ccc1OC	32.6	25.2	65.2*	23.0	-6.3
OCC1(Cc2ccccc2)CCN(Cc2cnc(-c3cccc4ccccc34)nc2)CC1	-57.4	-76.5	-0.3	-22.3	21.4
